Measured values taken from PubChem BioAssay (NCATS).
Records with an inconclusive call do not appear. Activity calls are given as the source filed them. Calls come from the whole dose curve; as a rule, active = well fitted cell-killing curve with a large enough effect; inconclusive = small, poorly fitted or top-dose-only effect, or effect the other way; inactive = no such curve, though single readings can be large or run the other way.

Assays:
[1] = Quantitative High-Throughput drug screen in 47 multiple myeloma cell lines against the NCATS MIPE library collection: LP1_DSMZ cell viability assay (AID 1918982); note: nearly all actives have a fitted effect of over 35% in size
Outline: (§1)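 500 cells/well per myeloma line exposed to pinned MIPE 4.0 compounds for 48 h at 37 °C, 5% CO2. Viability read as ATP by CellTiter-Glo luminescence, normalised to DMSO-only (100%) and media-only (0%) wells.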

[2] = Quantitative High-Throughput drug screen in 47 multiple myeloma cell lines against the NCATS MIPE library collection: KMS28PE_JCRB cell viability assay (AID 1918983); note: nearly all actives have a fitted effect of over 35% in size
Outline: as §1

[3] = Quantitative High-Throughput drug screen in 47 multiple myeloma cell lines against the NCATS MIPE library collection: L363_DSMZ cell viability assay (AID 1918984); conditions: L363 myeloma viability, CellTiter-Glo ATP luminescence, 48 h; viability (% of control): at 45.8 µM (top of the series); note: nearly all actives have a fitted effect of over 40% in size
Outline: as §1

[4] = Quantitative High-Throughput drug screen in 47 multiple myeloma cell lines against the NCATS MIPE library collection: KMS34_JCRB cell viability assay (AID 1918985); note: nearly all actives have a fitted effect of over 40% in size
Outline: as §1

[5] = Quantitative High-Throughput drug screen in 47 multiple myeloma cell lines against the NCATS MIPE library collection: OCIMY7_PLB cell viability assay (AID 1918987); conditions: OCI-MY7 myeloma viability, CellTiter-Glo ATP, 48 h; viability (% of DMSO): at 45.8 µM (top of the series); note: nearly all actives have a fitted effect of over 65% in size
Outline: as §1

[6] = Quantitative High-Throughput drug screen in 47 multiple myeloma cell lines against the NCATS MIPE library collection: OCIMY5_PLB cell viability assay (AID 1918988); note: nearly all actives have a fitted effect of over 65% in size
Outline: as §1

[7] = Quantitative High-Throughput drug screen in 47 multiple myeloma cell lines against the NCATS MIPE library collection: OPM1_PLB cell viability assay (AID 1918989); note: nearly all actives have a fitted effect of over 40% in size
Outline: as §1

[8] = Quantitative High-Throughput drug screen in 47 multiple myeloma cell lines against the NCATS MIPE library collection: SKMM1_PLB cell viability assay (AID 1919863); conditions: SKMM1 myeloma viability, CellTiter-Glo ATP, 48 h; viability: stronger effect = lower value; note: nearly all actives have a fitted effect of over 35% in size
Outline: as §1

[9] = Quantitative High-Throughput drug screen in 47 multiple myeloma cell lines against the NCATS MIPE library collection: U266_ATCC cell viability assay (AID 1919864); note: nearly all actives have a fitted effect of over 35% in size
Outline: as §1

[10] = Quantitative High-Throughput drug screen in 47 multiple myeloma cell lines against the NCATS MIPE library collection: XG6_PLB cell viability assay (AID 1919865); note: nearly all actives have a fitted effect of over 40% in size
Outline: as §1

[11] = Quantitative High-Throughput drug screen in 47 multiple myeloma cell lines against the NCATS MIPE library collection: XG1_PLB cell viability assay (AID 1919866); note: nearly all actives have a fitted effect of over 35% in size
Outline: as §1

[12] = Quantitative High-Throughput drug screen in 47 multiple myeloma cell lines against the NCATS MIPE library collection: PE2_PLB cell viability assay (AID 1919869); note: nearly all actives have a fitted effect of over 35% in size
Outline: as §1

[13] = Quantitative High-Throughput drug screen in 47 multiple myeloma cell lines against the NCATS MIPE library collection: PCM6_Riken cell viability assay (AID 1919870); note: nearly all actives have a fitted effect of over 30% in size
Outline: as §1

[14] = Quantitative High-Throughput drug screen in 47 multiple myeloma cell lines against the NCATS MIPE library collection: RPMI8226_ATCC cell viability assay (AID 1919871); note: nearly all actives have a fitted effect of over 30% in size
Outline: as §1

[15] = Quantitative High-Throughput drug screen in 47 multiple myeloma cell lines against the NCATS MIPE library collection: MM1R_ATCC cell viability assay (AID 1918981); note: nearly all actives have a fitted effect of over 35% in size
Outline: as §1

[16] = Quantitative High-Throughput drug screen in 47 multiple myeloma cell lines against the NCATS MIPE library collection: VP6_DJ cell viability assay (AID 1919867); note: nearly all actives have a fitted effect of over 40% in size
Outline: as §1

[17] = Quantitative High-Throughput drug screen in 47 multiple myeloma cell lines against the NCATS MIPE library collection: KMS28BM_JCRB cell viability assay (AID 1919874); note: nearly all actives have a fitted effect of over 35% in size
Outline: as §1

[18] = Quantitative High-Throughput drug screen in 47 multiple myeloma cell lines against the NCATS MIPE library collection: UTMC2_PLB cell viability assay (AID 1919868); conditions: CellTiter-Glo ATP luminescence, 48 h; viability (% of DMSO control): at 45.8 µM (top of the series); note: nearly all actives have a fitted effect of over 55% in size
Outline: as §1

[19] = Quantitative High-Throughput drug screen in 47 multiple myeloma cell lines against the NCATS MIPE library collection: OPM2_DSMZ cell viability assay (AID 1919872); note: nearly all actives have a fitted effect of over 30% in size
Outline: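 Myeloma cell lines, 500 cells per well, exposed to MIPE 4.0 library compounds for 48 h at 37C, 5% CO2. Viability from ATP by CellTiter-Glo luminescence; normalised to DMSO (100%) and media-only (0%) wells.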

[20] = Quantitative High-Throughput drug screen in 47 multiple myeloma cell lines against the NCATS MIPE library collection: KMS11_JCRBsus cell viability assay (AID 1919873); note: nearly all actives have a fitted effect of over 50% in size
Outline: as §1
Potency is the fitted concentration of half-maximal effect.

CC[C@H](C)C(=O)O[C@H]1C[C@H](O)C=C2C=C[C@H](C)[C@H](CC[C@@H](O)C[C@@H](O)CC(=O)O)[C@H]21
inactive: Potency [1] | Potency [2] | Potency [3] | Potency [4] | Potency [5] | Potency [6] | Potency [7] | viability [8] 102% | Potency [9] | Potency [10] | Potency [11] | Potency [12] | Potency [13] | Potency [14]

O=S(=O)(O)c1ccc2cc(N=Nc3cc(S(=O)(=O)O)c4cccnc4c3O)ccc2c1
active: Potency [15] 20.9 µM | Potency [6] 9.35 µM | Potency [7] 13.2 µM | Potency [8] 18.7 µM | Potency [9] 13.2 µM | Potency [16] 16.6 µM | Potency [12] 3.32 µM | Potency [14] 16.6 µM | Potency [17] 1.87 µM

CN(C)CCN(C)C(=O)c1ccc(NC(=O)Nc2ccc(-c3nc(N4CCOCC4)c4ccn(CC(F)(F)F)c4n3)cc2)cc1
active: Potency [1] 0.166 µM | Potency [2] 0.0469 µM | Potency [4] 0.372 µM | Potency [5] 3.32 µM | Potency [6] 0.418 µM | Potency [7] 0.0093 µM | Potency [8] 0.209 µM | Potency [16] 0.0469 µM | Potency [18] 0.0074 µM | Potency [12] 0.0074 µM | Potency [14] 0.0833 µM | Potency [19] 0.187 µM | Potency [20] 0.0372 µM | Potency [17] 0.0148 µM

CCCCCCCCCCCCCCCC(=O)O[C@H]1[C@@H](O)[C@@H](O)[C@@H]([C@H](NC(=O)[C@@H]2C[C@@H](CCC)CN2C)[C@H](C)Cl)O[C@@H]1SC
inactive: Potency [15] | Potency [6] | Potency [16] | Potency [13]
active: Potency [9] 18.7 µM | Potency [12] 10.5 µM | Potency [14] 3.32 µM

CCC(=O)NCC[C@@H]1CCc2ccc3c(c21)CCO3
inactive: Potency [15] | viability [8] 137% | Potency [10] | Potency [16] | Potency [12] | Potency [14] | Potency [20] | Potency [17]

O=C(O)c1ccc(O)c2ncc(N3CCOCC3)cc12
active: Potency [1] 20.9 µM | Potency [3] 20.9 µM | Potency [6] 13.2 µM | Potency [8] 18.7 µM | Potency [12] 16.6 µM
inactive: Potency [2] | Potency [13] | Potency [19]

OC[C@H]1O[C@@H](Oc2ccc(O)cc2)[C@H](O)[C@@H](O)[C@H]1O
inactive: Potency [1] | Potency [2] | Potency [3] | Potency [4] | Potency [7] | Potency [13] | Potency [14] | Potency [17]
active: Potency [16] 7.43 µM

N=C1SC(=Cc2ccc(-c3ccc4c(c3)C(=O)NC4=O)o2)C(=O)N1c1ccc(Br)cc1
inactive: Potency [3] | Potency [20] | Potency [17]
active: Potency [1] 2.96 µM | Potency [2] 4.69 µM | Potency [4] 2.64 µM | Potency [6] 2.96 µM | Potency [8] 3.32 µM | Potency [10] 1.66 µM | Potency [11] 2.35 µM | Potency [12] 2.09 µM | Potency [14] 3.32 µM | Potency [19] 2.64 µM

CC(C)C[C@@H](N)[C@H](O)C(=O)N[C@H](C(=O)N[C@H](C(=O)N[C@@H](CC(=O)O)C(=O)O)C(C)C)C(C)C
inactive: Potency [1] | Potency [2] | Potency [3] | Potency [6] | viability [8] 122% | Potency [14] | Potency [19] | Potency [20]
active: Potency [7] 4.69 µM | Potency [10] 7.43 µM | Potency [11] 2.64 µM | Potency [16] 5.26 µM | Potency [12] 18.7 µM

CCC(C)SSc1ncc[nH]1 (configuration not stated)
active: Potency [1] 8.33 µM | Potency [2] 11.8 µM | Potency [3] 2.96 µM | Potency [4] 4.18 µM | Potency [5] 3.72 µM | Potency [6] 5.26 µM | Potency [7] 3.72 µM | Potency [8] 11.8 µM | Potency [9] 4.69 µM | Potency [10] 7.43 µM | Potency [11] 5.26 µM | Potency [16] 13.2 µM | Potency [18] 8.33 µM | Potency [12] 3.72 µM | Potency [13] 7.43 µM | Potency [14] 23.5 µM | Potency [19] 5.9 µM | Potency [17] 9.35 µM

COc1cc2nc(-c3cc(F)ccc3O)nc(N[C@@H]3CNC[C@@H]3C(C)(C)O)c2cc1OC
active: Potency [1] 9.35 µM | Potency [2] 20.9 µM | Potency [3] 1.87 µM | Potency [4] 16.6 µM | Potency [5] 2.64 µM | Potency [6] 13.2 µM | Potency [7] 3.72 µM | Potency [9] 20.9 µM | Potency [10] 0.935 µM | Potency [16] 5.26 µM | Potency [12] 7.43 µM | Potency [13] 2.96 µM | Potency [14] 23.5 µM | Potency [19] 16.6 µM | Potency [20] 5.26 µM | Potency [17] 4.18 µM

O=C1CCCC(=O)C1C(=O)c1ccc(C(F)(F)F)cc1[N+](=O)[O-]
inactive: Potency [1] | Potency [2] | Potency [3] | Potency [5] | Potency [7] | Potency [10] | Potency [12] | Potency [13] | Potency [17]
active: Potency [9] 20.9 µM

O=C(Nc1cccc(C(F)(F)F)c1)Nc1cc(S(=O)(=O)NC2CC2)ccc1-c1ccsc1
active: Potency [15] 20.9 µM | Potency [5] 18.7 µM | Potency [10] 23.5 µM | Potency [12] 26.4 µM | Potency [14] 13.2 µM | Potency [19] 3.72 µM | Potency [20] 16.6 µM | Potency [17] 20.9 µM

COc1cc2c(cc1OC)CC(=O)N(CCCN(C)C[C@H]1Cc3cc(OC)c(OC)cc31)CC2
active: Potency [15] 11.8 µM | Potency [6] 16.6 µM | Potency [9] 16.6 µM | Potency [14] 11.8 µM
inactive: Potency [5] | Potency [10] | Potency [11] | Potency [13] | Potency [19] | Potency [17]
